KCNH2 3.1 inh – blocks the human KCNH2 3.1 channel isoform; AID 720553; U2OS KCNH2 3.1, thallium flux FluxOr; stronger effect = lower value; hit rate 0.95% among 340,000; activity change, % (tested at about 1.8 µM);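 active = maximum activity change below -70%; inconclusive = maximum activity change from -70% to -50%; inactive = maximum activity change above -50%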;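 note: thallium influx rate constant from kinetic fluorescence after stimulation buffer; % is set by controls: 0 for no effect and ±100 for the full control effect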
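FluxOr-based Tl+ influx in U2OS cells transduced with KCNH2 3.1 virus; rate constants normalized to DMSO controls.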
KCNH2 WT inh – inhibitors of human wildtype KCNH2 potassium channel; activity change, % at 1.84 µM; hit rate 0.37% among 340,000; Q12809; U2OS, BacMam KCNH2, thallium flux FluxOr; stronger effect = lower value;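 active = maximum activity change below -70%; inconclusive = maximum activity change between -70% and -50%; inactive = maximum activity change above -50%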; note: % is set by controls: 0 for no effect and ±100 for the full control effect
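U2OS cells were transduced with wild-type KCNH2 virus (2.03 x 10^8 / mL) for 4 h at room temperature, then cultured overnight at 37 C. Thallium flux was read with FluxOr dye. Rate constants were normalized to DMSO controls.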
MmCpn inh – inhibitors of Methanococcus maripaludis chaperonin TRiC (MmCpn); hit rate 0.031% among 330,000; Potency, µM (highest dose often 76.9 µM), for the others: top-dose activity, negative = inhibition, actives largely listed as inhibitors; purified Mm-Cpn ATPase, ADP Transcreener TR-FRET; active = well fitted inhibition curve with a large enough effect; inconclusive = small, poorly fitted or top-dose-only effect; note: potency is the fitted concentration of half-maximal effect; % is set by controls: 0 for no effect and ±100 for the full control effect; nearly all actives have a fitted effect of over 80% in size
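Reaction buffer contained 30 mM Tris pH 7.4, 100 mM KCl, 5 mM MgCl2 and 1 mM DTT. Mm-CPN (25 nM final) hydrolysed 10 uM ATP over 30 min at 37°C; ADP was read by HTRF.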
CCT chaperon mod – changes cytosolic chaperonin activity; purified chaperonin ATPase assay, HTRF ADP detection, 30 min; activity change, % (no concentration beside the values), hits read low; hit rate 0.3% among 360,000; AID 651819; in the data active = activity change below about -30%; note: % is set by controls: 0 for no effect and ±100 for the full control effect
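ATPase activity: ADP formed was measured by HTRF Transcreener (665/615 nm ratio) after 30 min at 37 deg C with 10 uM ATP. Compounds screened at one 76 uM concentration against 40 or 20 nM TRiC in Tris pH 7.4/KCl/MgCl2/DTT buffer.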
Rango complex inh – inhibitors of Rango-importin beta complex formation; Q14974; AID 540263; Rango CFP/YFP FRET sensor + importin beta, 45 min; hit rate 0.031% among 340,000; Potency, µM (top dose mostly 92.2 µM), for the others: top-dose inhibition of complex formation;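 note: potency is the fitted concentration of half-maximal effect; 0% = DMSO wells and 100% = buffer wells lacking importin beta; nearly all actives have a fitted effect of over 15% in size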
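Inhibition scored from the CFP 486 nm/YFP 530 nm FRET ratio 45 min after adding 0.125 microM importin beta to 50 nM Rango biosensor preincubated 5 min with compound (room temperature, PBS with DTT, Tween-20, BSA). No-importin wells as positive control.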
Rango release inh – inhibition of RanGTP-driven Rango-importin beta dissociation; Biochemical FRET Rango-importin beta, RanGTP-induced dissociation; Potency, µM (series often up to 46.1 µM), without a hit: at the highest dose activity change, negative = inhibition; hit rate 0.071% among 340,000; note: potency is the fitted concentration of half-maximal effect; % of control where 0% means no effect; nearly all actives have a fitted effect of over 45% in size
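Rango FRET biosensor (snurportin-1 IBB flanked by N-terminal EYFP and C-terminal CFP10) at 0.1 uM, with 0.25 uM importin beta in PBS, 1mM DTT, 0.02% Tween-20, 0.1% BSA. 0.6 uM Ran, 2mM GTP and 0.2 uM RCC1 were then added for 45 min at room temperature. Inhibition read as loss of FRET rise.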
An asterisk follows results filed as active; i = inactive; ? = inconclusive; . = no result given. A selection: hits, their analogues and other compounds. The true share with any hit is near 1.4%. Unless noted, calls come from the whole dose curve.

SMILES	KCNH2 3.1 inh	KCNH2 WT inh	MmCpn inh	CCT chaperon mod	Rango complex inh	Rango release inh
CCOc1ccc(S(=O)(=O)Nc2ccc(O)c(Sc3ncn[nH]3)c2)cc1	-6	1	2%	-38*	1%	-18%
Cc1ccc(-c2nc3ccccn3c2NCc2ccc3c(c2)OCO3)cc1	-92*	-14	-8%	2	?	-20%
O=C(COC(=O)/C=C/c1ccc([N+](=O)[O-])cc1)NCc1ccccc1	-8	1	2%	-3	-1%	2%
O=C(COC(=O)/C=C/c1ccccc1)NCc1ccco1	-8	7	.	-56*	.	.
COc1c(OC(C)=O)ccc(/C=C/c2ccc3ccccc3n2)c1[N+](=O)[O-]	-77*	-3	0%	0	0%	-5%
CC(Sc1n[nH]c(=O)n1Cc1ccccc1)C(=O)NCC1CCCO1 (centres undefined)	4	0	0%	-2	1%	-8%
COc1ccc(CCNC(=O)CC2SC(=NCCc3ccccc3)NC2=O)cc1 (centres undefined)	5	-5	1%	0	0%	-5%
CC(C)N(C(=O)c1sc2cc([N+](=O)[O-])ccc2c1Cl)C(C)C	2	21	2%	0	-1%	1%
Cc1ccc(-c2csc3ncnc(-n4nc(C)cc4N)c23)cc1	0	5	2%	-95*	0%	-10%
CCCC(=O)NC(c1ccccc1)c1ccc2cccnc2c1O (centres undefined)	-4	-262*	-3%	0	-1%	5%
Cc1ccn2c(Cc3ccccc3)c(-c3ccccc3)nc2c1	1	-2	.	1	.	.
Cc1cc(SCC(=O)c2ccc3c(c2)OCO3)nc2ccccc12	1	-14	?	-69*	1%	15%
O=C(CCCNC(=O)/C(=C/c1ccc(F)cc1)NC(=O)c1ccccc1)OCc1ccccc1	-1	-138*	0%	0	-2%	1%
COc1ccc(OCCN2CCN(C(=O)c3ccc(OC)cc3)CC2)cc1	-48	2	2%	-2	-2%	-3%
NC(=O)c1ccc(NC(=O)CSc2nnc(-c3cccnc3)n2Cc2ccco2)cc1	0	-14	4%	-73*	?	?
O=C(COC(=O)c1ccc([N+](=O)[O-])o1)NC1CCCc2ccccc21 (centres undefined)	0	-3	-5%	-2	-1%	-14%
O=[N+]([O-])c1cccc(-c2ccc(SCc3cccnc3)nn2)c1	7	-6	-1%	-76*	?	-4%
CCOc1ccccc1NC(=O)CN(c1ccc(OC)c(OC)c1)S(=O)(=O)c1ccc(C)cc1	-108*	-10	.	0	.	.
NNC(=O)c1ccc(CN2C(=O)c3cccc4cccc2c34)cc1	?	15	-10%	-6	?	18µM*
Cc1ccc(-c2cc(C(=O)N3CCN(c4ncccn4)CC3)c3ccccc3n2)cc1	-71*	-7	-4%	-4	3%	4%
CSc1ccccc1OCc1cc(C(=O)NCCC2=CCCCC2)no1	-15	-6	-1%	0	-2%	13%
CCCCn1cnc2c(SCc3ccc([N+](=O)[O-])cc3)nc(N)nc21	-85*	14	.	-2	0%	-5%
COc1ccccc1Nc1nc(N)nc(CN2CCCCC2)n1	3	23	-3%	-2	-2%	2%
COc1ccc(/C=C2\Oc3ccccc3C2=O)cc1	.	.	-14%	-3	0%	5%
Cc1ccc(S(=O)(=O)N2CCN(Cc3cc(=O)n4ccccc4n3)CC2)c(C)c1	-3	17	-1%	-1	?	-2%
SMILES	KCNH2 3.1 inh	KCNH2 WT inh	MmCpn inh	CCT chaperon mod	Rango complex inh	Rango release inh
O=C(Nc1ccc(Cl)cc1)[C@@H]1[C@@H]2C(=O)N(c3ccc(Cl)cc3)C(=O)[C@@H]2[C@H]2C=CC=NN21	-114*	8	-2%	-2	?	?
O=C(C[n+]1cc(-c2ccc(Cl)cc2)n2c1CCCCC2)c1ccccc1	-130*	12	-2%	1	6%	1%
CC(=O)Nc1ccc(SC[C@H](c2ccccc2)N2CCN(CCc3ccccc3)CCC2=O)cc1	.	.	1%	.	.	.
O=C1Nc2ccccc2CCC1Sc1nnc(-c2ccc(Cl)cc2)s1 (centres undefined)	-72*	6	0%	0	-6%	-7%
CCN1CCC(NC(=O)Nc2ccc(F)cc2F)CC1	-86*	-4	2%	-2	1%	10%
COc1ccc(NS(=O)(=O)c2c(C(=O)N3CCCCCC3)c(C)n(C)c2C)cc1	-74*	9	-2%	-1	1%	-18%
CCN=C(NCC)SC1CC(=O)N(c2cccc(OCC)c2)C1=O (centres undefined)	-1	0	-1%	1	-4%	-5%
CCOC(=O)c1[nH]c2ccc(F)cc2c1NC(=O)CN1CCc2cc(OC)c(OC)cc2C1	.	.	0%	.	.	.
CCCC[C@@H]1CNC(=O)C(=O)N1CCCC	.	.	.	2	.	.
C=CCN1C(=O)/C(=C\c2cccc(OC(=O)c3ccco3)c2)SC1=S	-4	3	-1%	-1	9%	20%
CCOC(=O)C1CCCN(C(=O)c2ccc3nc(-c4ccccc4)c(-c4ccccc4)nc3c2)C1 (centres undefined)	4	8	40µM*	-3	0%	-12%
O=S(=O)(c1ccc(Br)cc1)N1CCN(Cc2ccco2)CC1	1	6	2%	1	1%	-3%
Cn1c(SCC(=O)O)nnc1-c1ccc(NC(=O)c2ccc(Cl)c(Cl)c2)cc1	-16	-127*	1%	-3	0%	-4%
O=c1c(Cl)c(NCc2ccccc2Cl)cnn1C12CC3CC(CC(C3)C1)C2	-18	-2	4%	-1	-1%	-3%
COc1cccc(NC(=O)c2ccnc(N3CCC(C(=O)NCc4ccccc4OC)CC3)c2)c1	-109*	-1	0%	-2	1%	6%
CC1CC(C)CN(C2CCCCC2NS(=O)(=O)c2ccc(Cl)cc2)C1 (centres undefined)	-11	-14	1%	0	?	18%
COCCCn1c(SCC(=O)NC2CCS(=O)(=O)C2)nnc1-c1ccc(Cl)cc1 (centres undefined)	14	2	2%	3	-2%	-1%
C=CCn1c(C(C)(C)C)nc2ccccc21	15	-6	-2%	-1	-1%	3%
COc1ccccc1C(=O)Nc1ccc(S(=O)(=O)Nc2cnc3ccccc3n2)cc1	1	3	-2%	-1	4%	-9%

Screening results as filed in PubChem BioAssay.
